Assay outcomes deposited in PubChem BioAssay by The Scripps Research Institute Molecular Screening Center.
Hits are enriched below; roughly 3.4% of the tested compounds scored in any of these assays.
TEAD-YAP inh – TEAD-YAP interaction inhibition; inhibition, % at 9.12 µM; HEK-TIYL cells, TEAD-Gal4/YAP UAS-luciferase luminescence; AID 1259422; hit rate 1.4% among 640,000; in the data active = inhibition above about 32%;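 note: 0% = median of test compound wells and 100% = reference inhibitor wells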
GPR151 activ – human GPR151 activation; PathHunter beta-arrestin GPR151 cells, luminescence; activation, % at 11.2 µM; Q8TDV0; AID 1508602; hit rate 1% among 650,000; in the data active = activation above about 4.9%;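 note: 0% = median of compound wells and 100% = cells with positive control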
MITF inh – blocks human microphthalmia-associated transcription factor; O75030; AlphaScreen MITF homodimerization, bead proximity signal; inhibition, % at 2.6 µM; hit rate 0.91% among 650,000; in the data active = inhibition above about 50%;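 note: 0% = vehicle wells with protein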
Target sequence (O75030 whole entry, looked up): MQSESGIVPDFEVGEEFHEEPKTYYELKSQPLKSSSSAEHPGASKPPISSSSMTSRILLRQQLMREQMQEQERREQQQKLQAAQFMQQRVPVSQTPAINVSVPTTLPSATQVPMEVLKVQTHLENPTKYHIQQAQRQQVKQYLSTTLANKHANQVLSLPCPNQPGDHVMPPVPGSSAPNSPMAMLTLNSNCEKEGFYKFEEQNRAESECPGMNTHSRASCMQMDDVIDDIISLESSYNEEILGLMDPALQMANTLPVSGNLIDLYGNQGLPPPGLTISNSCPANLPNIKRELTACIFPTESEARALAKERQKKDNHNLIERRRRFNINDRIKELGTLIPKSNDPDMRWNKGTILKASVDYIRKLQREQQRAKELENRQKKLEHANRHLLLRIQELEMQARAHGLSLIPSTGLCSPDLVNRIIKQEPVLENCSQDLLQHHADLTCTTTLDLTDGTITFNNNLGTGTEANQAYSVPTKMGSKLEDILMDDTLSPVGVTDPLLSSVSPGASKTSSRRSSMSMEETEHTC
FBW7 act – activators of human E3 ligase FBW7. Q969H0. AlphaScreen FBW7–phospho-cyclin E peptide binding, activator screen. normalized activity (activation), % at 26.1 µM. hit rate 0.13% among 650,000; in the data active = normalized activity above about 1.9%;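 note: purified mutant Fbw7 with reduced substrate affinity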
Starred values were filed as active, the others as inactive.

SMILES	TEAD-YAP inh	GPR151 activ	MITF inh	FBW7 act
CCC(C)NC(=O)c1c(C)nc2ccccn12 (configuration not stated)	11	-1	15	2.1*
Cc1cc(C)n(CC(=O)Nc2nc(-c3ccccc3)cs2)n1	-3	-1	-6	0
COc1ccc(CN2CCc3ccccc3C2)c(OC)c1	14	-2	49	0
CC1=C(C(=O)OCC2CCCO2)C(c2ccc([N+](=O)[O-])cc2)NC(=O)N1 (configuration not stated)	3	0	-1	0
COc1ccc(-c2nc(NCCN3CCOCC3)c3ncn(-c4ccsc4)c3n2)cn1	35*	-1	20	0
CC1CCN(C(=O)C2CCN(Cc3ccccc3O)CC2)CC1	3	-1	38	1
CC(=O)Nc1ccc(NC(=O)c2ccnc(-c3ccc(N4CCOCC4)nc3)c2)cc1	-25	1	-14	0
CCOCCOC(=O)c1[nH]c2c(c1C)C(=O)CC(c1ccccc1)C2 (configuration not stated)	49*	0	9	0
Nc1cc(N)nc(SCC(=O)NCCOc2ccccc2)n1	16	-1	11	2.2*
COCCCN1C(=O)c2[nH]nc(-c3ccccc3O)c2C1c1cccc(Br)c1 (configuration not stated)	35*	0	10	0
CC(NC(=O)c1cccc(Br)c1)C1CCCO1 (configuration not stated)	-7	0	-24	0
CCN(CC)CC(=O)Nc1cccc(OC)c1	-1	3	1	0
Cc1ccc(S(=O)(=O)Nc2cc(C(=O)N3CCOCC3)ccc2N2CCCCC2)cc1	2	0	-4	0
Cc1cc(C(=O)N/N=C/c2ccc(O)c(O)c2O)c2ccccc2n1	17	-2	82*	-1
COc1ccc(O)c(/C=N/NC(=S)Nc2cccc(C(=O)O)c2)c1	6	-2	104*	-1
COc1ccc(/C=N\NC(=O)c2n[nH]c3c2CCCC3)c(OC)c1OC	61*	1	-3	1
O=C(O)c1ccc2c(c1)C1C=CCC1C(c1ccncc1)N2 (configuration not stated)	-6	0	56*	-2
COc1cccc(Nc2cc(C)nc3ccc(Cl)cc23)c1	44*	0	8	0
c1ccc(-c2nc3ccc(Cc4ccc5nc(-c6ccccn6)[nH]c5c4)cc3[nH]2)nc1	34*	0	27	0
Cc1ccc(C(=O)Nc2c3c(nn2-c2ccc([N+](=O)[O-])cc2)CSC3)cc1C	4	-1	0	0
Cc1cc(S(=O)(=O)NCc2ccsc2)ccc1F	-1	3	4	1
CCCCC1=NN2C(=N)/C(=C/c3ccc(OCc4ccccc4Cl)c(OC)c3)C(=O)N=C2S1	-12	0	2	0
CS(=O)(=O)Nc1ccc(-c2nnc(SCC(=O)Nc3ccccc3Cl)o2)cc1	-27	1	-5	0
COc1ccc(CN2CCN(Cc3cc(OC)ccc3O)CC2)cc1	-1	0	83*	0
COc1cc(NC(=O)c2cccc(-n3cc(NS(=O)(=O)Cc4ccccc4)cn3)c2)cc(OC)c1OC	39*	-1	9	0
SMILES	TEAD-YAP inh	GPR151 activ	MITF inh	FBW7 act
O=C(CO)N/N=C\c1c(F)cccc1Cl	31	0	13	0
COc1cccc(-c2cc3ccc(OC(C)=O)cc3oc2=O)c1	58*	-11	-8	1
Cc1ccsc1/C=C1\CCc2ccccc2C1=O	68*	-11	-3	0
COCCN(Cc1cccnc1)C(Cc1ccccc1)C1CCN(Cc2cnn(C)c2)CC1 (configuration not stated)	6	2	-5	7.6*
Cc1ccccc1C(=O)Nc1ccnn1C1CCN(Cc2cnn(C)c2)CC1	4	0	8	0
COCCCNC(=O)/C(C#N)=C/c1cn(Cc2ccccc2)c2ccccc12	44*	3	5	1
Cc1cc(N)n(-c2ccc([N+](=O)[O-])cc2)n1	-7	0	11	0
Cc1ccc(-c2cc(C(F)(F)F)n3nc(C(=O)Nc4ccccc4C)cc3n2)cc1	-6	1	-1	0
CNC(=O)c1cc(F)ccc1Nc1cc(Nc2cc(-c3cncnc3)nc(C)n2)ncc1C(F)(F)F	55*	-1	-5	0
OC1CCC(Nc2nc(NCc3ccccc3)c3ncn(-c4ccccc4)c3n2)CC1 (configuration not stated)	-40	1	-2	0
O=C(O)C1Nc2c(I)cccc2C2C=CCC12 (configuration not stated)	7	0	83*	-1
O=C(Cc1ccc(F)cc1)OCn1nnc2ccccc2c1=O	4	-1	11	0
CC(=O)Nc1ncc(Cc2ccc(Cl)cc2)s1	11	2	2	0
CCN(CC)CCn1nc2c3c(cccc3c1=O)-c1ccccc1-2	81*	2	9	0
COc1ccc(C2C(C(=O)OCCc3ccccc3)=C(C)NC3=C2C(=O)CC(C)(C)C3)cc1 (configuration not stated)	0	0	-4	0
O=C(C1=C(O)C(=O)N(CCCn2ccnc2)C1c1ccc(F)cc1)c1ccco1 (configuration not stated)	-4	1	5	0
Cc1ccc(N2CC(NC(=O)c3ccccc3C(F)(F)F)CC2=O)cc1C (configuration not stated)	-3	1	-2	0
COc1cc(NC(=O)C/C(C)=N/NC(=O)c2ccc3ccccc3c2)c(OC)cc1Cl	27	0	25	0
CC(C)CNc1nccn2c(-c3cccc4cccnc34)cnc12	42*	1	-12	0
Cn1c(=O)c2c(nc(Cl)n2CC#N)n(C)c1=O	8	3	6	0
CCCCNC1CCN(c2cccc(NC(=O)c3ccccc3OC)c2)CC1	41*	3	29	0
O=C(Nc1ccc(Cl)c(C(F)(F)F)c1)c1ccc(NC(=O)C2CCCO2)cc1 (configuration not stated)	34*	1	13	0
CC(=O)c1cccc(-c2nc(NC3CC3)c3ncn(C(C)C)c3n2)c1	14	1	7	0
O=C(O)C(=O)/C(=C\c1ccsc1)c1ccc2ccccc2n1	45*	-5	22	0
COc1ccc(N(CC(=O)NC(C)C)S(=O)(=O)c2ccc(C)cc2)c(OC)c1	2	-1	3	0
SMILES	TEAD-YAP inh	GPR151 activ	MITF inh	FBW7 act
O=C(CN1CCC(c2ccccc2F)CC1)NC1CC1	-6	1	17	0
Cc1cc([N+](=O)[O-])ccc1NC(=O)Cc1ccc(F)cc1	8	0	-7	0
C=CCn1c2ccccc2c2nnc(SC(CC)C(=O)Nc3sc4c(c3C(=O)OCC)CCCC4)nc21 (configuration not stated)	12	1	-97	0
O=S(=O)(NNC(=S)NCC1CCCO1)c1cc(Cl)ccc1Cl (configuration not stated)	3	-1	6	0
Cc1cc(C(=O)N/N=C/c2ccccc2OC(F)F)c2ccccc2n1	34*	0	8	1
CCN(CC)C(=O)C1CCCN(c2nc(NCc3nc4ccccc4[nH]3)c3ncn(-c4ccsc4)c3n2)C1 (configuration not stated)	85*	1	3	0
CCCC(=O)Nc1ccc(Nc2nc(C)cc(N3CCOCC3)n2)cc1	24	1	2	0
